In PubChem BioAssay:
Activity calls are given as the source filed them.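 Rule for the calls: active = inhibition above the hit cutoff set in the earlier primary screen (cut at about 27% in these data); inactive = the rest.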

Molecular target: Protein phosphatase methylesterase 1 (Homo sapiens) (UniProt Q9Y570)
Test: human PME-1 methylesterase inhibition confirmation – biochemical, fluorescence polarization, FP-Rh probe, triplicate (AID 2171);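 note: 0% = enzyme with DMSO and 100% = wells lacking PME-1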
Settings: recombinant PME-1, FP-Rh probe fluorescence polarization; at 5.9 µM; active compounds read high

Sequence of Protein phosphatase methylesterase 1 (Homo sapiens) (Q9Y570 whole entry, looked up): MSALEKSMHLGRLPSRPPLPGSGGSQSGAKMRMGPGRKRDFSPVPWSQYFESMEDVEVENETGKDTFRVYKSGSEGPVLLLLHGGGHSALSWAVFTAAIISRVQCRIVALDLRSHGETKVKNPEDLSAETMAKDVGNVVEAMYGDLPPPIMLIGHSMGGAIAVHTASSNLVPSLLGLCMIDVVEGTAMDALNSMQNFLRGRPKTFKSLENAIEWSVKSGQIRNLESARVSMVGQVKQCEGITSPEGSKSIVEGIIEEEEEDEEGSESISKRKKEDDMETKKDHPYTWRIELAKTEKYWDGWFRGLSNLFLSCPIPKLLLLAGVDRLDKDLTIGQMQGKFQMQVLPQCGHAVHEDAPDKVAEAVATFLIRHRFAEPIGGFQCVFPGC

| SMILES | inhibition |
| --- | --- |
| CCOC(=O)c1ccc(NC(=O)Nc2ccc3c4c(cccc24)C(=O)N3CC)cc1 | 16.2% (inactive) |
| Cc1c(C(=O)OC/C(O)=C(\C#N)c2nc3ccccc3[nH]2)oc2ccccc12 | -5.29% (inactive) |
| COc1cccc(C(=O)Oc2ccc(/C=N/Nc3ccc(C(=O)O)cc3)cc2OC)c1 | 36.3% (active) |
| CCN(CC)S(=O)(=O)c1ccc(C)c(NC(=O)COC(=O)c2ccc(C)c(S(=O)(=O)N3CCOCC3)c2)c1 | 49.7% (active) |
| CCOC(=O)CCc1c(C)nc(SCCCn2c(=O)[nH]c3ccccc32)c(C#N)c1C | 22.6% (inactive) |
| COc1ccc(-c2sc(Nc3ccc(F)c(F)c3F)nc2CCC(=O)NN)cc1 | 24.1% (inactive) |
| CC(C)Oc1ccc(S(=O)(=O)N2CCCCC2)cc1NC(=O)CN1C(=O)NC(C)(c2ccccc2)C1=O (stereo not given) | 42.6% (active) |
| Cc1noc(C)c1CSc1nc2ccccc2nc1NS(=O)(=O)c1ccc(Cl)cc1 | 36% (active) |
| Nc1cc2nsnc2cc1Br | 34.7% (active) |
| COc1cc2c(cc1NC(=O)Nc1ccccc1)oc1ccccc12 | -9.58% (inactive) |
| CCN(CC)S(=O)(=O)c1cc(NC(=O)C(C)N2CCN(c3ccccn3)CC2)ccc1C (stereo not given) | 18.6% (inactive) |
| Oc1ccccc1C1Nc2cccc3cccc(c23)N1 | 24.4% (inactive) |
| Nc1c(N2CCCC2)cc(Cl)c2nonc12 | 18.8% (inactive) |
| O=[N+]([O-])c1ccccc1/C=C/C=N/Nc1ccc(S(=O)(=O)Nc2ccc(Cl)cc2)cc1[N+](=O)[O-] | 14.2% (inactive) |
| C/C(=N\Nc1cccc([N+](=O)[O-])c1)c1ccccc1O | 39.4% (active) |
| Cn1c(=O)c(Nc2ccc(Cl)cc2)c2c3c(cccc31)C(=O)c1ccccc1-2 | 62.5% (active) |
| COc1ccc(S(=O)(=O)N2CCCCCC2)cc1NC(=O)Cc1cc(OC)c(OC)c(OC)c1 | 64% (active) |
| N#CC1=C(N)C(C#N)(C#N)C(c2ccncc2)C2CN(C(=O)OCc3ccccc3)CC=C12 (stereo not given) | 28.3% (active) |
| COc1ccc(OC)c(N2C(=O)CC(Cc3ccc(C)cc3)C2=O)c1 (stereo not given) | 0.52% (inactive) |
| CC(C)(C)n1nnnc1C(c1cccs1)N(Cc1cccnc1)Cc1ccco1 (stereo not given) | 15.8% (inactive) |

| SMILES | inhibition |
| --- | --- |
| CCCSc1nnc(NC(=O)c2sc3nc(-c4cccs4)ccc3c2N)s1 | 37.4% (active) |
| CCOc1cc(CNc2ccc(O)cc2)ccc1OCc1ccc(Cl)cc1Cl | 13.2% (inactive) |
| c1ccc(-c2ccc(C3CCCN3)cc2)cc1 (stereo not given) | 0.67% (inactive) |
| COC(=O)c1ccc(Cn2nnc3c(=O)[nH]c(C4CCN(S(=O)(=O)c5ccc(F)cc5)CC4)nc32)cc1 | 38% (active) |
| COc1ccc(NC(=S)Nc2ccc3nsnc3c2)cc1 | 24.3% (inactive) |
| COc1ccc2oc(=O)c(-c3csc(Nc4cccc(O)c4)n3)cc2c1 | 9.36% (inactive) |
| COc1cc(N=Nc2cccc(S(N)(=O)=O)c2)c2ccccc2c1N | 33.1% (active) |
| COC(=O)N1C(=O)[C@](c2ccccc2)(C2CCCCC2)N1C(=O)OC | 76.6% (active) |
| Cc1sc2ncnc(OCC(=O)N3CCN(S(=O)(=O)c4ccc(Cl)cc4)CC3)c2c1C | 11.1% (inactive) |
| Cc1ccccc1OCC(=O)NC(=S)Nc1cccc2cc(O)ccc12 | 20.7% (inactive) |
| O=C(COC(=O)CCCN1C(=O)c2cccc3cccc(c23)C1=O)Nc1ccc(Cl)cc1 | 22.7% (inactive) |
| C=CCOc1c(OC)cc(/C=N/Nc2cccc(C(=O)O)c2)c(Br)c1Br | 44.5% (active) |
| Brc1ccc(N=NNc2ccccc2)cc1 | 31.4% (active) |
| O=C1CN(C(=O)c2cc3ccccc3oc2=O)C(c2ccccc2)c2cc(F)ccc2N1 (stereo not given) | 18.1% (inactive) |
| COC(=O)c1ccc(C2Nc3cccc4cccc(c34)N2)cc1 | 51.9% (active) |
| O=C(O)c1cc(N/N=C/c2c(O)ccc3ccccc23)ccc1Cl | 20.7% (inactive) |
| Cc1ccc(O)c(C(=O)c2cc(C#N)c(=O)n(-c3nccs3)c2)c1 | -1.15% (inactive) |
| CC(=O)Oc1c(I)cc(I)cc1C(=O)Nc1ccc(Cl)cc1 | 66.8% (active) |
| CCOc1ccc(N=Nc2c(=O)[nH]n3c(=O)c4c([nH]c23)CCCC4)cc1 | 24.8% (inactive) |
| CCc1cccc(CC)c1NC(=O)COc1ccccc1C(=O)c1cc(C#N)c(=O)n(C2CCCCC2)c1 | 35.9% (active) |
